The structures appear in SMILES notation. Active and inactive are the calls of the source.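 Rule for the calls: active = Her2 level under about 52% in both replicate screens, with viability over 70% of control (limit read from the data); inconclusive = Her2 under the limit in one screen only, or viability under 70%; inactive = Her2 level above the set limit.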

System in the first test: not listed separately
Briefly: reducers of endogenous Her2 protein level, primary screen, SKBR3 breast tumor cells, AlphaScreen, ATP viability (AID 461).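 For Her2 level: lower value means less Her2 protein in the cells.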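 For viability: percent of carrier control wells set as 100% viability.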 Conditions: 18-24 h, measured here: SKBR3 viability, ATP luminescence, at 10 µM. Background: Bead proximity is the source of the signal in Alpha formats.
By viability is commonly meant a read-out of living cells in per cent, often relative to untreated cells. Regarding `COc1ccc(C(=O)Nn2c(SCC(=O)NCC3CCCO3)nc3ccccc3c2=O)cc1` (stereo not given), the viability came to 92.5%.

Consider `COc1ccc(Cc2nnc3n2N=C(c2cc4ccccc4o2)CS3)cc1OC`, for which the viability came to 77%.

Regarding `CC1(C)OC(=O)N(c2cccnc2)C1(C)O` (stereo not given), the viability was determined as 117%.

Regarding `O=c1/c(=C/c2ccco2)sc2nc(-c3ccccc3Br)nn12`, the viability worked out at 97%.

With `CC1Cc2ccccc2N1C(=O)CSc1nc2ccccc2n1CC(=O)N1CCOCC1` (stereo not given), the viability came out at 97%.

For `Cc1oc(-c2ccccc2F)nc1CS(=O)(=O)CC(=O)N1CCCCCC1`, the viability stood at 99%.

In the case of `O=C(NCc1cccnc1)c1ccc(Cl)c(Cl)c1`, the viability came out at 89%.

For the compound `COc1cccc(C(=O)Nc2ccc(NC(C)=O)cn2)c1`, the viability is 98%.

For the compound `CCN(C(=O)CN1CCN(c2ccccc2OC)CC1)c1c(N)n(Cc2ccccc2)c(=O)[nH]c1=O`, the viability amounted to 113%.

As to `CCOC(=O)n1c(SCC(=O)N(CC)CC)nc2ccccc21`, the viability amounted to 118%.

For the compound `CCOC(=O)C1CCN(c2c(NC3CCCCCCC3)c(=O)c2=O)CC1`, the viability was 90%.

For `CCOC(=O)NC(=O)CSc1nnnn1-c1ccc(Cl)cc1`, the viability was determined as 86.5%.

With `COc1cccc(-n2c(C)nc3c(cnn3-c3ccc(Cl)cc3)c2=O)c1`, the viability was 92.5%.

As to `CN(CC(O)COCc1cccs1)C1CCCCC1` (stereo not given), the viability was 93.5%.

`O=C(O)CSc1ccc2ccccc2n1`: the viability was found to be 95.5%.

With `CN(C)Cc1c(O)ccc2oc(Cc3ccccc3)cc12`, the viability was found to be 90%.

Regarding `COC(=O)c1[nH]c(C)c(/C(O)=C2\C(=O)C(=O)N(CCN(C)C)C2c2ccccc2OC)c1C` (stereo not given), the viability is 88%.

Take `CC1(C)Cc2c(sc3c2c(=N)n(Cc2ccco2)c(=O)n3Cc2ccccc2)CO1`: the viability was 98.5%.

Regarding `CCn1nnnc1SCC(=O)N1CCOCC1`, the viability turned out to be 116%.

As for `CN(C)c1ccc(C=Nc2ccc(N(C)C)cc2)cc1`, the viability was found to be 104%.

As to `CCCC(=O)Nc1ccc(OCC(=O)OC)cc1`, the viability is 99.5%.

In the case of `CCn1cc(C(=O)NCCN(C)CCc2ccccc2)c(=O)c2cc(S(=O)(=O)N(C)C)ccc21`, the viability turned out to be 90%.

Take `COc1cccc(-c2cc(C(=O)N3CCCc4ccccc43)no2)c1`: the viability was found to be 110%.

With `O=C(Cn1c(NCCO)nc2ccccc21)c1ccccc1`, the viability amounted to 100%.

For `CCOC(=O)N1CCC(N2C(=O)c3ccccc3C2Nc2cccnc2)CC1` (stereo not given), the viability amounted to 91.5%.

Consider `CCCCCCNS(=O)(=O)c1ccc(Cl)s1`, for which the viability came to 85%.

Take `COC(=O)c1cc(=O)n2c(-c3ccc(OC)cc3)csc2n1`: the viability was determined as 110%.

As for `COC(=O)/C=c1/s/c(=C(/C#N)C(=O)N2CCOCC2)n(-c2ccccc2)c1=O`, the viability came out at 116%.

In the case of `CCOc1ccc2[nH]cc(C(=O)N3CCN(CC)CC3)c(=O)c2c1`, the viability was 98%.

`CCCCN(CCCNC(=O)C1CCN(S(=O)(=O)CC)CC1)c1ccccc1`: the viability came out at 87%.

`COc1ccc(-c2nnn(CCc3nn[nH]n3)n2)cc1OC`: the viability came out at 119%.

As for `CCCCC(=NCCO)C1=C(O)C(C(=O)OC)C(C)(C)CC1=O` (stereo not given), the viability is 90.5%.

As to `COC1CCCCC1NS(=O)(=O)c1ccccc1` (stereo not given), the viability is 106%.

With `Nc1c(N2CCCCC2)c(=O)[nH]c(=O)n1-c1ccccc1`, the viability is 105%.

`O=C(CN1C(=O)CCSc2ccccc21)Nc1ccc2c(c1)OCO2`: the viability is 124%.

For `Cc1cc(C)c2oc(=O)cc(CN3CCOCC3)c2c1`, the viability amounted to 102%.

On to `OCc1nc2ccccc2n1CCCOc1ccccc1`, for which the viability stood at 80.5%.

With `CC(C)(C)c1ccc2c(c1)OCC(C(=O)O)O2` (stereo not given), the viability was determined as 99.5%.

For `O=C1C2C3C=CC(C3=C3CCCCC3)C2C(=O)N1c1ccccc1` (stereo not given), the viability stood at 131%.

Take `CCCN1C(=O)c2cc(C(=O)O)ccc2C1O` (stereo not given): the viability came out at 113%.

For a further test, the target named is Receptor tyrosine-protein kinase erbB-2 (Homo sapiens) (UniProt P04626). The description is as above. The conditions noted are these: 18-24 h, at 10 µM, stronger effect = lower value.
Chain of Receptor tyrosine-protein kinase erbB-2 (Homo sapiens) (P04626 whole entry, looked up): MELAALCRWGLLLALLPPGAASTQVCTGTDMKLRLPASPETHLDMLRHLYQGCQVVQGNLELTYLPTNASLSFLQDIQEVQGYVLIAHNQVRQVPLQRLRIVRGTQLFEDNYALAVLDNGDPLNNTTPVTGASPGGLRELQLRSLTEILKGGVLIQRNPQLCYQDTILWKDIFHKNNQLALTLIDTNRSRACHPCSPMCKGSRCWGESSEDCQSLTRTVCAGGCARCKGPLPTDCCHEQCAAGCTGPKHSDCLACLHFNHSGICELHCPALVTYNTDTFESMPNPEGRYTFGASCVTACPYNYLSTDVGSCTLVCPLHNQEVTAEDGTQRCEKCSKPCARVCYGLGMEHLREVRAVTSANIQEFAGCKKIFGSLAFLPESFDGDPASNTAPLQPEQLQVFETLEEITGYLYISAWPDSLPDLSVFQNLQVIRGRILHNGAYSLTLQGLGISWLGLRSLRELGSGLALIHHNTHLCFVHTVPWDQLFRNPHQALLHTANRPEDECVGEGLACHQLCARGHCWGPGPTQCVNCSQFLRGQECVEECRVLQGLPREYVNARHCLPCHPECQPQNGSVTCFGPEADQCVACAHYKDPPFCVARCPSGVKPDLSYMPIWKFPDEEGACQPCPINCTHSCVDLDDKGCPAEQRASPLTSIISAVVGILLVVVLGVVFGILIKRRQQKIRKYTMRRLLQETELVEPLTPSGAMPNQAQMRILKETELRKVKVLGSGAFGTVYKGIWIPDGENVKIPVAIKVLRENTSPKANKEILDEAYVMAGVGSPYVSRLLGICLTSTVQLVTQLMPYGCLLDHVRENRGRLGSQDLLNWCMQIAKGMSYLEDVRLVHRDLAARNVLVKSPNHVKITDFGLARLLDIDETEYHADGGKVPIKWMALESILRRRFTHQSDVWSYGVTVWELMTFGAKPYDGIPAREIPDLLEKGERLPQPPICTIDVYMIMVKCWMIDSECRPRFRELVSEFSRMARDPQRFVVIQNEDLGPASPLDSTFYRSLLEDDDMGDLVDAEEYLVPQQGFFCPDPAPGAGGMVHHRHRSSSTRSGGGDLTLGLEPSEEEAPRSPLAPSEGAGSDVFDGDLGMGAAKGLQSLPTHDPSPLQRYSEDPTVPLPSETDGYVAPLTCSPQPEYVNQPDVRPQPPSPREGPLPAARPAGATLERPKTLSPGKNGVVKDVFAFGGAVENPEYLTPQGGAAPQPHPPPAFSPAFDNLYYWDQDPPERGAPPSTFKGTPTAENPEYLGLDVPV
With `COc1ccc(C(=O)Nn2c(SCC(=O)NCC3CCCO3)nc3ccccc3c2=O)cc1` (stereo not given), the Her2 level was 95% (inactive).

Take `COc1ccc(Cc2nnc3n2N=C(c2cc4ccccc4o2)CS3)cc1OC`: the Her2 level is 79.5% (inactive).

Consider `CC1(C)OC(=O)N(c2cccnc2)C1(C)O` (stereo not given), for which the Her2 level was 83% (inactive).

Turning to `O=c1/c(=C/c2ccco2)sc2nc(-c3ccccc3Br)nn12`, the Her2 level is 89.5% (inactive).

As for `CC1Cc2ccccc2N1C(=O)CSc1nc2ccccc2n1CC(=O)N1CCOCC1` (stereo not given), the Her2 level was 91% (inactive).

With `Cc1oc(-c2ccccc2F)nc1CS(=O)(=O)CC(=O)N1CCCCCC1`, the Her2 level is 108% (inactive).

In the case of `O=C(NCc1cccnc1)c1ccc(Cl)c(Cl)c1`, the Her2 level was 75% (inactive).

`COc1cccc(C(=O)Nc2ccc(NC(C)=O)cn2)c1`: the Her2 level was 76% (inactive).

Take `CCN(C(=O)CN1CCN(c2ccccc2OC)CC1)c1c(N)n(Cc2ccccc2)c(=O)[nH]c1=O`: the Her2 level was 102% (inactive).

Consider `CCOC(=O)n1c(SCC(=O)N(CC)CC)nc2ccccc21`, for which the Her2 level is 97.5% (inactive).

Consider `CCOC(=O)C1CCN(c2c(NC3CCCCCCC3)c(=O)c2=O)CC1`, for which the Her2 level was 112% (inactive).

Regarding `CCOC(=O)NC(=O)CSc1nnnn1-c1ccc(Cl)cc1`, the Her2 level was 94% (inactive).

For the compound `COc1cccc(-n2c(C)nc3c(cnn3-c3ccc(Cl)cc3)c2=O)c1`, the Her2 level is 86% (inactive).

`CN(CC(O)COCc1cccs1)C1CCCCC1` (stereo not given): the Her2 level was 90% (inactive).

Turning to `O=C(O)CSc1ccc2ccccc2n1`, the Her2 level is 81% (inactive).

As for `CN(C)Cc1c(O)ccc2oc(Cc3ccccc3)cc12`, the Her2 level is 86% (inactive).

On to `COC(=O)c1[nH]c(C)c(/C(O)=C2\C(=O)C(=O)N(CCN(C)C)C2c2ccccc2OC)c1C` (stereo not given), for which the Her2 level is 114% (inactive).

For `CC1(C)Cc2c(sc3c2c(=N)n(Cc2ccco2)c(=O)n3Cc2ccccc2)CO1`, the Her2 level is 88.5% (inactive).

Take `CCn1nnnc1SCC(=O)N1CCOCC1`: the Her2 level is 91% (inactive).

As for `CN(C)c1ccc(C=Nc2ccc(N(C)C)cc2)cc1`, the Her2 level is 94% (inactive).

As for `CCCC(=O)Nc1ccc(OCC(=O)OC)cc1`, the Her2 level was 78.5% (inactive).

Turning to `CCn1cc(C(=O)NCCN(C)CCc2ccccc2)c(=O)c2cc(S(=O)(=O)N(C)C)ccc21`, the Her2 level was 106% (inactive).

On to `COc1cccc(-c2cc(C(=O)N3CCCc4ccccc43)no2)c1`, for which the Her2 level was 89.5% (inactive).

Regarding `O=C(Cn1c(NCCO)nc2ccccc21)c1ccccc1`, the Her2 level was 100% (inactive).

As to `CCOC(=O)N1CCC(N2C(=O)c3ccccc3C2Nc2cccnc2)CC1` (stereo not given), the Her2 level is 104% (inactive).

For the compound `CCCCCCNS(=O)(=O)c1ccc(Cl)s1`, the Her2 level is 86.5% (inactive).

For `COC(=O)c1cc(=O)n2c(-c3ccc(OC)cc3)csc2n1`, the Her2 level was 97.5% (inactive).

As for `COC(=O)/C=c1/s/c(=C(/C#N)C(=O)N2CCOCC2)n(-c2ccccc2)c1=O`, the Her2 level is 80.5% (inactive).

As for `CCOc1ccc2[nH]cc(C(=O)N3CCN(CC)CC3)c(=O)c2c1`, the Her2 level was 104% (inactive).

As for `CCCCN(CCCNC(=O)C1CCN(S(=O)(=O)CC)CC1)c1ccccc1`, the Her2 level is 89.5% (inactive).

`COc1ccc(-c2nnn(CCc3nn[nH]n3)n2)cc1OC`: the Her2 level is 98.5% (inactive).

Consider `CCCCC(=NCCO)C1=C(O)C(C(=O)OC)C(C)(C)CC1=O` (stereo not given), for which the Her2 level is 93% (inactive).

Take `COC1CCCCC1NS(=O)(=O)c1ccccc1` (stereo not given): the Her2 level is 96.5% (inactive).

As for `Nc1c(N2CCCCC2)c(=O)[nH]c(=O)n1-c1ccccc1`, the Her2 level was 139% (inactive).

Consider `O=C(CN1C(=O)CCSc2ccccc21)Nc1ccc2c(c1)OCO2`, for which the Her2 level is 85.5% (inactive).

On to `Cc1cc(C)c2oc(=O)cc(CN3CCOCC3)c2c1`, for which the Her2 level is 97% (inactive).

For `OCc1nc2ccccc2n1CCCOc1ccccc1`, the Her2 level is 102% (inactive).

On to `CC(C)(C)c1ccc2c(c1)OCC(C(=O)O)O2` (stereo not given), for which the Her2 level was 106% (inactive).

Consider `O=C1C2C3C=CC(C3=C3CCCCC3)C2C(=O)N1c1ccccc1` (stereo not given), for which the Her2 level is 89.5% (inactive).

`CCCN1C(=O)c2cc(C(=O)O)ccc2C1O` (stereo not given): the Her2 level is 100% (inactive).

Values taken from PubChem BioAssay.
